For some of these results: Results with a measured potency or affinity are listed apart. Activity calls are given as the source filed them. Where a SMILES comes first, the peptide text is derived from it. Bridges are numbered along the chain shown (N, C = ends). [ ]: non-standard residue; d: D form. The star is where a group is joined. Dab(CH2SO3H) = N[C@@H](CCNCS(=O)(=O)O)C(=O)O; X1 = CC[C@@H](C)CCCCC(=O)*; Dab = NCC[C@H](N)C(=O)O
Assays:
[1] = Ebola virus entry assay, blue channel fluorescence
[2] = Ebola virus entry assay, green fluorescence channel
[3] = Ebola virus entry assay, ratio channel readout
[4] = Ebola virus entry assay, green fluorescence channel; remark: listed apart in the source
[5] = Ebola virus entry assay, green channel fluorescence
[6] = qHTS profiling of the MIPE4 collection as inhibitors of Plasmodium falciparum (HB3) proliferation (AID 743347);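 also: plate controls were DMSO vehicle wells for no effect and artemisinin wells for full effect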; conditions: P. falciparum HB3 in erythrocytes, SYBR Green DNA, 72 h; at 28.5 µM (top of the series) unless noted
Procedure, shortened: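 Erythrocytes infected with P. falciparum (0.3% parasitemia, 2.5% hematocrit) incubated with compounds 72 h at 37 C, 5% CO2. Lysis with saponin/Triton buffer containing SYBR Green I, overnight at room temperature in the dark; DNA fluorescence (485/535 nm) normalised to 0.29 uM artemisinin and DMSO.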
For efficacy in this document: 0% is about no effect.

In the case of `CC[C@@H](C)CCCCC(=O)N[C@@H](CCNCS(=O)(=O)O)C(=O)N[C@H](C(=O)N[C@@H](CCNCS(=O)(=O)O)C(=O)N[C@H]1CCNC(=O)[C@H]([C@@H](C)O)NC(=O)[C@H](CCNCS(=O)(=O)O)NC(=O)[C@H](CCNCS(=O)(=O)O)NC(=O)[C@H](CC(C)C)NC(=O)[C@@H](CC(C)C)NC(=O)[C@H](CCNCS(=O)(=O)O)NC1=O)[C@@H](C)O` (X1-[Dab(CH2SO3H)]T[Dab(CH2SO3H)][Dab][Dab(CH2SO3H)][dL]L[Dab(CH2SO3H)][Dab(CH2SO3H)]T; lactam 4-C), the outcome [1] is reported as “inactive”, the outcome [2] is reported as “inactive” and the outcome [3] is reported as “inactive”.
For `CCCC(O)C(CC)CO` (stereo not given), the efficacy [4] was 14.1% (inactive) and the outcome [5] was “inactive”.
With `CNC(=O)c1ccccc1Sc1ccc2c(/C=C/c3ccccn3)n[nH]c2c1` the efficacy [4] was 28.2% (inactive) and the outcome [5] was “inactive”.
In the case of `NC(N)=NCCN1CCCCCCC1`, the efficacy [4] is reported as -19.4% (inactive) and the outcome [5] is reported as “inactive”.
In the case of `COc1ccc(C(=O)c2ccccc2O)c(O)c1`, the efficacy [4] is reported as -11.1% (inactive) and the outcome [5] is reported as “inactive”.
With `O=C(CCCl)NCCc1ccccc1` the efficacy [4] was -10.7% (inactive) and the outcome [5] was “inactive”.
With `O=C(O)CCCC[P+](c1ccccc1)(c1ccccc1)c1ccccc1` the efficacy [4] was 19.9% (inactive) and the outcome [5] was “inactive”.
With `CC(=O)Nc1ccc(/C=N/NC(N)=S)cc1` the efficacy [4] was 33.2% (inactive) and the outcome [5] was “inactive”.
In the case of `Cn1c(=O)c2[nH]cnc2n(C)c1=O`, the growth, % of control [6] is reported as 96.9%, the efficacy [4] is reported as -18.7% (inactive) and the outcome [5] is reported as “inactive”.
For `N#Cc1ccc2c(c1)N(CCCN1CCC(O)CC1)c1ccccc1S2`, the outcome [1] was “inactive”, the outcome [2] was “inactive” and the AC50 [3] was 22.4 µM (active).
In the case of `CC12CCC(CC1)C(C)(C)O2`, the efficacy [4] is reported as 14.6% (inactive) and the outcome [5] is reported as “inactive”.

— PubChem BioAssay (NCATS)
